# Experimental data from PubChem BioAssay (NCATS).
# Where “and” joins values, the source holds several entries; their conditions need not be identical. Identical values can stand only once. Values without a mark were called inactive. For part of these data: Measured potencies and affinities stand elsewhere. Calls of active or inactive are those of the source.
# Columns and labels:
# [1] = Ebola virus entry assay, green fluorescence channel
# [2] = Ebola virus entry assay, blue channel fluorescence
# [3] = Ebola virus entry assay, green fluorescence channel; remark: listed apart in the source
# [4] = Ebola virus entry assay, ratio channel readout
# [5] = Ebola virus entry assay, blue channel fluorescence; remark: listed apart in the source
# [6] = Ebola virus entry assay, ratio channel
# [7] = Ebola virus entry assay, reporter ratio channel; AC50: Channel type: primary unless noted; outcome: Channel type: primary unless noted
# [8] = Ebola virus entry cell assay, ratio channel
# [9] = Immunotoxin (HA22) sensitization/mitigation study. Vehicle arm (PBS) (AID 1159510); conditions: cancer cells viability with PBS vehicle (HA22 study); series mostly up to 46.1 µM; further: potency means the concentration at half of the fitted maximal effect
# Wherever efficacy is given: 0% is about no effect.
SMILES,efficacy [1],outcome [2],outcome [3],outcome [4],AC50 [5],AC50 [6],AC50 [7],outcome [8],Potency [9],AC50 [8],AC50 [2],outcome [7],AC50 [4],AC50 [3],outcome [5],outcome [6]
CS(=O)(=O)CCNCc1ccc(-c2ccc3ncnc(Nc4ccc(OCc5cccc(F)c5)c(Cl)c4)c3c2)o1,108%,inactive,inactive,inactive,3.55 µM (active),3.98 µM (active),3.98 µM (active),inactive,20.9 µM (active),,,,,,,
CN(C)CCC=C1c2ccccc2C=Cc2ccccc21,108%,inactive,inactive,inactive,11.2 µM (active),10 µM (active),10 µM (active),,,12.6 µM (active),,,,,,
COc1cc(NC(C)CCCN)c2ncccc2c1 (stereo not given),-153%,inactive,inactive,inactive,5.01 µM (active),3.55 µM (active),3.55 µM (active),inactive,,,,,,,,
CCCCc1oc2ccc(NS(C)(=O)=O)cc2c1C(=O)c1ccc(OCCCN(CCCC)CCCC)cc1,-249%,,inactive,inactive,0.891 µM (active),0.891 µM (active),,,,3.16 µM (active),7.08 µM (active),inactive [Channel type: confirmation],,,,
C[C@@H](NCCCc1cccc(C(F)(F)F)c1)c1cccc2ccccc12,-223%,inactive,inactive,inactive,3.98 µM (active),3.55 µM (active),3.55 µM (active),,,12.6 µM (active),,,,,,
CC[C@]1(O)C[C@@H]2CN(CCc3c([nH]c4ccccc34)[C@@](C(=O)OC)(c3cc4c(cc3OC)N(C)[C@H]3[C@@](O)(C(=O)OC)[C@H](OC(C)=O)[C@]5(CC)C=CCN6CC[C@]43[C@@H]65)C2)C1,-50.1% and 54.6%,,inactive,inactive,0.794 µM (active),1 µM (active) and 891 nM (active),1 µM (active) and 891 nM (active),,,0.01 µM (active),0.0009 µM (active),,,,,
CCc1nn(CCCN2CCN(c3cccc(Cl)c3)CC2)c(=O)n1CCOc1ccccc1,111%,inactive,inactive,inactive,39.8 µM (active),31.6 µM (active),31.6 µM (active),,,22.4 µM (active),,,,,,
CCCSc1ccc2nc(NC(=O)OC)[nH]c2c1,60.2%,inactive,inactive,inactive,3.16 µM (active),3.98 µM (active),,,,8.91 µM (active),,inactive [Channel type: confirmation],,,,
CN(C)C(=O)C(CCN1CCC(O)(c2ccc(Cl)cc2)CC1)(c1ccccc1)c1ccccc1,-226%,,inactive,inactive,3.16 µM (active),2.51 µM (active),2.51 µM (active),,,11.2 µM (active),11.2 µM (active),,,,,
CN1CCN(C2=Nc3ccccc3Oc3ccc(Cl)cc32)CC1,112%,inactive,inactive,inactive,39.8 µM (active),31.6 µM (active),31.6 µM (active),inactive,,,,,,,,
Clc1ccc2c(c1)C(N1CCNCC1)=Nc1ccccc1O2,94.9%,,inactive,,14.1 µM (active),10 µM (active),10 µM (active),,,12.6 µM (active),14.1 µM (active),,12.6 µM (active),,,
CC(CN1c2ccccc2Sc2ccccc21)N(C)C (stereo not given),81.3%,inactive,inactive,inactive,39.8 µM (active),31.6 µM (active),31.6 µM (active),,,20 µM (active),,,,,,
O=C1c2c(O)ccc(O)c2C(=O)c2c(NCCNCCO)ccc(NCCNCCO)c21,-106%,,inactive,inactive,12.6 µM (active),7.94 µM (active),7.94 µM (active),,,5.01 µM (active),5.01 µM (active),,,,,
Cc1ccccc1C(OCCN(C)C)c1ccccc1 (stereo not given),62.3%,,inactive,inactive,7.94 µM (active),8.91 µM (active),8.91 µM (active),,,8.91 µM (active),10 µM (active),,,,,
CSc1ccc2c(c1)N(CCC1CCCCN1C)c1ccccc1S2 (stereo not given),-213%,,inactive,inactive,3.55 µM (active),3.16 µM (active),3.16 µM (active),,,6.31 µM (active),10 µM (active),,,,,
CNCCCN1c2ccccc2CCc2ccccc21,91.8%,inactive,inactive,inactive,10 µM (active),7.94 µM (active),7.94 µM (active),,,15.8 µM (active),,,,,,
Cc1ccc(O)c([C@H](CCN(C(C)C)C(C)C)c2ccccc2)c1,106%,,inactive,inactive,14.1 µM (active),12.6 µM (active),12.6 µM (active),,,11.2 µM (active),12.6 µM (active),,,,,
CC(CN(C)C)CN1c2ccccc2CCc2ccccc21 (stereo not given),31.5%,inactive,inactive,,7.94 µM (active),6.31 µM (active),6.31 µM (active),,,14.1 µM (active),,,14.1 µM (active),,,
CN1CCC[C@@H]1CCO[C@](C)(c1ccccc1)c1ccc(Cl)cc1,-151%,,inactive,,1.78 µM (active),1.41 µM (active),1.41 µM (active),,,3.16 µM (active),3.55 µM (active),,3.17 µM (active),,,
NC(=O)C(c1ccccc1)(c1ccccc1)[C@@H]1CCN(CCc2ccc3c(c2)CCO3)C1,91.3%,inactive,inactive,inactive,39.8 µM (active),31.6 µM (active),31.6 µM (active),inactive,,,,,,,,
COc1cc(NCc2ccc3nc(N)nc(N)c3c2C)cc(OC)c1OC,44.2%,inactive,inactive,inactive,35.5 µM (active),28.2 µM (active),28.2 µM (active),inactive,,,,,,,,
CN(C)CCCN1c2ccccc2CCc2ccc(Cl)cc21,-191%,,inactive,,3.16 µM (active),3.16 µM (active),,,,6.31 µM (active),7.94 µM (active),inactive [Channel type: confirmation],6.31 µM (active),,,
COc1cc2nc(N3CCN(C(=O)c4ccco4)CC3)nc(N)c2cc1OC,75.4%,inactive,inactive,inactive,15.8 µM (active),12.6 µM (active),12.6 µM (active),,,12.6 µM (active),,,,,,
OCCN(CCO)c1nc(N2CCCCC2)c2nc(N(CCO)CCO)nc(N3CCCCC3)c2n1,489%,inactive,,inactive,,,,inactive,,,,inactive,,25.1 µM (active),inactive,inactive
OC(CCN1CCCC1)(c1ccccc1)C1CCCCC1 (stereo not given),120%,inactive,inactive,inactive,25.1 µM (active),20 µM (active),20 µM (active),,,20 µM (active),,,,,,
COC(=O)C1=C(C)NC(C)=C(C(=O)OCC(C)C)C1c1ccccc1[N+](=O)[O-] (stereo not given),55.8%,inactive,inactive,inactive,28.2 µM (active),17.8 µM (active),17.8 µM (active),inactive,,,,,,,,
CCCN(CCc1cccs1)[C@H]1CCc2c(O)cccc2C1,-47.6%,inactive,inactive,inactive,25.1 µM (active),25.1 µM (active),25.1 µM (active),,,15.8 µM (active),,,,,,
C[C@@H](O[C@H]1OCCN(Cc2n[nH]c(=O)[nH]2)[C@H]1c1ccc(F)cc1)c1cc(C(F)(F)F)cc(C(F)(F)F)c1,67.5%,inactive,inactive,inactive,28.2 µM (active),28.2 µM (active),28.2 µM (active),inactive,,,,,,,,
